In PubChem BioAssay AID686979 (National Center for Advancing Translational Sciences (NCATS), 2013):
Screen size: about 420,000 compounds; about 50,000 (12%) were called active. Roughly 26% stayed inconclusive and do not appear here. For the sample, actives were picked, then their nearest neighbours and some compounds at random. A number with no mark means an inactive call. Calls come from the whole dose curve; as a rule, active = well fitted inhibition curve with a large enough effect; inconclusive = small, poorly fitted or top-dose-only effect; inactive = flat fitted curve, though single readings scatter.

experiment: qHTS for Inhibitors of human tyrosyl-DNA phosphodiesterase 1 (TDP1): qHTS in cells in presence of CPT; settings: chicken DT40 Tdp1-/-;hTDP1 cells + 20 nM CPT, ATP luminescence, 48 h; series mostly up to 46.2 µM; activity change, negative = growth inhibition: at the top concentration; note: nearly all actives have a fitted effect of over 55% in size
In short: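 Chicken DT40 Tdp1-/- cells complemented with human TDP1, 400 cells/well, exposed to compounds plus 20 nM camptothecin for at least 48 h at 37 C; viability read as ATP content by CellTiter-Glo luminescence.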
% is set by controls: 0 for no effect and ±100 for the full control effect; potency is the fitted concentration of half-maximal effect.

Structure (SMILES)	Potency	activity change, negative = growth inhibition
COc1cc(C(=O)NC(=S)NCc2ccco2)cc(OC)c1OC	18.4 µM (active)	
COc1ccc(C(CNC(=O)c2ccc(OCc3cscn3)cc2)N2CCCC2)cc1 (stereo unspecified)		-10.8%
Cc1ccc(Cc2c(-c3ccco3)nc3ccc(Cl)cn23)cc1	8.2 µM (active)	
CC(NS(=O)(=O)c1ccc(Br)cc1)C(=O)NCC1CCCO1 (stereo unspecified)		-1.17%
C[C@@H](NC(=O)c1nc[nH]c1C(=O)N1CCN(C(=O)OC(C)(C)C)CC1)c1ccccc1		-20.9%
COC(=O)c1ccccc1NC(=O)Cn1c(=O)n(-c2cccc(C(F)(F)F)c2)c(=O)c2c(C)c(C)sc21		-13.6%
COC(=O)C1=C(NC(=O)C(C)(C)C)CCS1		-7.7%
O=c1onc(-c2c(F)cccc2F)n1-c1ccccc1Cl		-18.9%
COc1ccc(C)cc1N(CC(=O)NC(C)c1ccccc1)S(C)(=O)=O (stereo unspecified)		6.36%
O=C1C=CN2CCCC2CC1 (stereo unspecified)	16.4 µM (active)	
CC(=O)c1ccc(N2CCN(CC(=O)Nc3ccccc3N3CCOCC3)CC2)cc1	14.6 µM (active)	
Cn1nccc1/C=N\NC(=O)c1ccc(Cl)cc1		-7.55%
O=C(NCc1ccc2c(c1)OCO2)c1cc([N+](=O)[O-])ccc1N1CCOCC1	3.26 µM (active)	
COc1ccc(NC(=O)c2nc(-n3nc(C)cc3C)ccc2Cl)cc1Cl		-23.4%
CNC(=O)NC(=O)CSc1nnc(-c2ccc(F)cc2)n1CC1CCCO1 (stereo unspecified)		4.38%
O=C(CN1C(=O)c2ccccc2C1=O)NCc1ccc(C(=O)O)cc1		0.562%
O=C(CCS(=O)(=O)c1ccccc1)N(Cc1cccnc1)c1nc2c(F)cccc2s1	3.66 µM (active)	
CCOc1ccc(N(CC(=O)Nc2ccccc2F)S(=O)(=O)c2c(C)[nH]c(=O)[nH]c2=O)cc1		-10%
O=S(=O)(c1ccc(Br)cc1)c1nnn2c1nc(NC1CCCCCC1)c1sccc12		-0.255%
COc1cccc(CNC(=O)[C@@H]2CCCN2C(=O)[C@@H]2CCCN2C(=O)c2ccccc2)c1		-27.4%
COCC(C)NC(=O)COc1nncc2ccccc12 (stereo unspecified)		-4.2%
Cn1nccc1C(=O)NC1CCCc2c1cnn2-c1ccc(F)cc1F (stereo unspecified)	1.46 µM (active)	
O=C(NNC(=O)c1csc(-c2cccnc2)n1)Nc1ccc(Cl)cc1		-15%
CCOC(=O)c1cccc(NC(=O)CN2C(=O)C3CC=CCC3C2=O)c1 (stereo unspecified)		-1.71%
CC(C)C(=O)Nc1ccc2c3c(cccc13)CC2		-12.5%
COc1ccccc1OCC(O)CN1CCOCC1 (stereo unspecified)		1.56%

Structure (SMILES)	Potency	activity change, negative = growth inhibition
O=C(CNC(=O)c1cccnc1)N/N=C/c1cccnc1		10.3%
COc1ccc2oc(C(=O)NCc3ccco3)c(C)c2c1		-28.7%
C/C(Nc1ccc2oc(=O)ccc2c1)=C1/C(=O)CC2[C@@H]1C2(C)C (stereo partly specified)		6.03% [at 9.04 µM]
CCOc1ccc(-c2nnc(-c3ccco3)o2)cc1		-12%
CS(=O)(=O)N(CC(=O)NC1CCCC1)Cc1ccc(F)cc1		-5.58%
COc1ccc(Cl)cc1NC(=O)NC(C)C(C)(C)C (stereo unspecified)		18.8%
O=C(Cn1cnc2ccccc2c1=O)NNC(=O)c1ccccc1F		3.62%
CN1C(C(=O)NCC2CC2)CC2Cn3c(nc4ccccc43)C21 (stereo unspecified)		-23.8%
CC(C)(C)c1ccc(C(=O)NCC(c2ccco2)S(=O)(=O)c2ccc(F)cc2)cc1 (stereo unspecified)	20.6 µM (active)	
CCOc1ccccc1NC(=S)N1CCN(c2cccc(C)c2C)CC1	11.6 µM (active)	
CC(C)(C)C(=O)Nc1c(Br)c(C2CC2)nn1-c1ccccc1		-3.25%
Cc1ccc(C)c(N2CCN(Cc3nnc(-c4ccccc4)o3)CC2)c1		-20.2%
Cc1ccc(CC(=O)N(C)CC(=O)N(CC(C)C)c2c(N)n(CC(C)C)c(=O)[nH]c2=O)cc1C		2.72%
CC1CC1C(=O)OCC(=O)Nc1cccc(F)c1 (stereo unspecified)		-16.1%
O=C(COC(=O)CCCN1C(=O)c2cccc3cccc(c23)C1=O)NC1CCS(=O)(=O)C1 (stereo unspecified)		4.29%
CC(=O)N1CC[n+]2c(-c3ccc([N+](=O)[O-])cc3)csc21	18.4 µM (active)	
CCn1cc(C(=O)NCCC(=O)NCCO)c(=O)c2cc3c(cc21)OCO3		4.51%
COc1ccc(-c2onc3ccc(C(C)=O)cc23)cc1		-25.5%
O=C(CCS(=O)(=O)c1ccccc1)NC1CCCC1		-12.6%
Cc1ccc(N(CC(=O)NCc2ccc(Cl)cc2)S(=O)(=O)N(C)C)cc1		-2.04%
COC(=O)[C@@]12C[C@@H](CC(=O)N3CCC(c4ccccc4)CC3)C(=O)N(Cc3ccccc3)C1=CCC(C)(C)C2	18.4 µM (active)	
Cc1ccc(CNC(=O)CSc2c(C)cnc3c2c(=O)n(C)c(=O)n3C)cc1		2.07%
COc1ccc(-c2cc(C(F)(F)F)nc(NCc3cccnc3)n2)cc1		-5.03%
c1ccc2c(CCN3CCNC[C@H]3Cc3cccc4ccccc34)cccc2c1	20.6 µM (active)	
COC(=O)C[C@H]1C=C[C@H](NC(=O)c2ccc(F)cc2)[C@@H](CO)O1		-3.56%
